Measured values as given in ChEMBL document CHEMBL2218924, “A broad activity screen in support of a chemogenomic map for kinase signalling research and drug discovery” (Biochem J, 2013).

target: T1, Serine/threonine-protein kinase Sgk3 (Homo sapiens) (UniProt Q96BR1); settings: at 10 µM
T1 sequence (whole entry): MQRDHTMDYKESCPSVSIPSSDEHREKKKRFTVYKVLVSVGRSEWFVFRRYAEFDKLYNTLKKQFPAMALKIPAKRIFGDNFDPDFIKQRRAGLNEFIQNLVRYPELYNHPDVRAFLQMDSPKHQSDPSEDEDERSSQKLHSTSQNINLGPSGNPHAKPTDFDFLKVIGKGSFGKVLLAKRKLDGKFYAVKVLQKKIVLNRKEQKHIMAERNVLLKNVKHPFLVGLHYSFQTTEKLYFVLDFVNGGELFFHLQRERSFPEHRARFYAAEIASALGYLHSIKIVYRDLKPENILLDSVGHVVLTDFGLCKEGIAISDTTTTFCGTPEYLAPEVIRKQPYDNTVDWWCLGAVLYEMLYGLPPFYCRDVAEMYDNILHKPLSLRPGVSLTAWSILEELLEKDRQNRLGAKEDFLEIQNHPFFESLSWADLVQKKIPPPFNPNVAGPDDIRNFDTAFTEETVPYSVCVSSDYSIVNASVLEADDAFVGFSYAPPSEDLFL

Row | Compound | residual activity [%]
1 | COc1ccc2c(c[n+](C)c3c4cc5c(cc4ccc23)OCO5)c1OC | 79
2 | COc1ccc2c(c1)/C(=C/c1cnc[nH]1)C(=O)N2 | 53
3 | c1cc(-c2cnn3cc(-c4ccc(OCCN5CCCCC5)cc4)cnc23)ccn1 | 78
4 | O=C1NC(=O)c2c1c1c3ccccc3n3c1c1c2c2ccccc2n1C1CCC3O1 | 80
5 | O=[N+]([O-])/C=C/c1ccc2c(c1)OCO2 | 87
6 | O=c1[nH]c2ccccc2n1C1CCN(Cc2ccc(-c3nc4cc5[nH]cnc5cc4nc3-c3ccccc3)cc2)CC1 | 81
7 | O=C1Nc2ccc3ncsc3c2/C1=C/c1c[nH]cn1 | 21
8 | COC(=O)[C@@]1(O)C[C@H]2O[C@]1(C)n1c3ccccc3c3c4c(c5c6ccccc6n2c5c31)C(=O)NC4 | 13
9 | C[S+]([O-])c1ccc(-c2nc(-c3ccc(F)cc3)c(-c3ccncc3)[nH]2)cc1 (configuration not stated) | 101
10 | CCn1cnc2c(Nc3cccc(Cl)c3)nc(N[C@@H]3CCCC[C@@H]3N)nc21 | 59
11 | COc1cc2ncnc(Nc3ccc(OCc4ccccc4)cc3)c2cc1OC | 108

target: Serine/threonine-protein kinase SIK1 (Homo sapiens) (UniProt P57059); settings: at 1 µM
Sequence (P57059 whole entry): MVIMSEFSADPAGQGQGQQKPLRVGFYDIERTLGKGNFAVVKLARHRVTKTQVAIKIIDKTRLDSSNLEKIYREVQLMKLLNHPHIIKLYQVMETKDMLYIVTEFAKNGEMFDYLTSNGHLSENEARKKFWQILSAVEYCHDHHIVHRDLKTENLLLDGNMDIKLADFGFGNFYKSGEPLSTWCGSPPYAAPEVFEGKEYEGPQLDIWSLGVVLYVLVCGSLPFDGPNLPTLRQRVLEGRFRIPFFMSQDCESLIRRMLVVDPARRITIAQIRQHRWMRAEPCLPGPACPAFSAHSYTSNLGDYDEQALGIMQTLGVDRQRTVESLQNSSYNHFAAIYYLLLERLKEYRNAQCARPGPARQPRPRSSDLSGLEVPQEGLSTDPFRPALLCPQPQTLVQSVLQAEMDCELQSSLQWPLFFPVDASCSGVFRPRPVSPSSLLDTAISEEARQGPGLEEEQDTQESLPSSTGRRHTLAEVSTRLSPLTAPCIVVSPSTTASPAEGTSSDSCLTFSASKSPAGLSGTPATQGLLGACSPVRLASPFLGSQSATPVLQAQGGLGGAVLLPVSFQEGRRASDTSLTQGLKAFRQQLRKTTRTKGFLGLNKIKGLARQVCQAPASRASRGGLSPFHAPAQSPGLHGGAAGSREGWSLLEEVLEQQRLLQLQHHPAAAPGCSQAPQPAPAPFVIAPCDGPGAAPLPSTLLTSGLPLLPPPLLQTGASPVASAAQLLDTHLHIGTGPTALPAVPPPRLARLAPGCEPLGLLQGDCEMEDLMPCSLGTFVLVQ

Row | Compound | residual activity [%]
12 | COc1ccc2c(c[n+](C)c3c4cc5c(cc4ccc23)OCO5)c1OC | 92
13 | COc1ccc2c(c1)/C(=C/c1cnc[nH]1)C(=O)N2 | 145
14 | c1cc(-c2cnn3cc(-c4ccc(OCCN5CCCCC5)cc4)cnc23)ccn1 | 43
15 | O=C1NC(=O)c2c1c1c3ccccc3n3c1c1c2c2ccccc2n1C1CCC3O1 | 123
16 | O=[N+]([O-])/C=C/c1ccc2c(c1)OCO2 | 100
17 | O=c1[nH]c2ccccc2n1C1CCN(Cc2ccc(-c3nc4cc5[nH]cnc5cc4nc3-c3ccccc3)cc2)CC1 | 115
18 | O=C1Nc2ccc3ncsc3c2/C1=C/c1c[nH]cn1 | 49
19 | COC(=O)[C@@]1(O)C[C@H]2O[C@]1(C)n1c3ccccc3c3c4c(c5c6ccccc6n2c5c31)C(=O)NC4 | 0
20 | C[S+]([O-])c1ccc(-c2nc(-c3ccc(F)cc3)c(-c3ccncc3)[nH]2)cc1 (configuration not stated) | 132
21 | CC(C)(C)c1cc(C=C(C#N)C#N)cc(Br)c1O | 103
22 | CCn1cnc2c(Nc3cccc(Cl)c3)nc(N[C@@H]3CCCC[C@@H]3N)nc21 | 20
23 | COc1cc2ncnc(Nc3ccc(OCc4ccccc4)cc3)c2cc1OC | 82

target: Serine/threonine-protein kinase SIK1 (Homo sapiens) (UniProt P57059); settings: at 10 µM

Row | Compound | residual activity [%]
24 | COc1ccc2c(c1)/C(=C/c1cnc[nH]1)C(=O)N2 | 48
25 | c1cc(-c2cnn3cc(-c4ccc(OCCN5CCCCC5)cc4)cnc23)ccn1 | 9
26 | O=C1NC(=O)c2c1c1c3ccccc3n3c1c1c2c2ccccc2n1C1CCC3O1 | 74
27 | O=[N+]([O-])/C=C/c1ccc2c(c1)OCO2 | 112
28 | O=c1[nH]c2ccccc2n1C1CCN(Cc2ccc(-c3nc4cc5[nH]cnc5cc4nc3-c3ccccc3)cc2)CC1 | 44
29 | O=C1Nc2ccc3ncsc3c2/C1=C/c1c[nH]cn1 | 43
30 | COC(=O)[C@@]1(O)C[C@H]2O[C@]1(C)n1c3ccccc3c3c4c(c5c6ccccc6n2c5c31)C(=O)NC4 | 0
31 | C[S+]([O-])c1ccc(-c2nc(-c3ccc(F)cc3)c(-c3ccncc3)[nH]2)cc1 (configuration not stated) | 93
32 | CC(C)(C)c1cc(C=C(C#N)C#N)cc(Br)c1O | 139
33 | CCn1cnc2c(Nc3cccc(Cl)c3)nc(N[C@@H]3CCCC[C@@H]3N)nc21 | 0
34 | COc1cc2ncnc(Nc3ccc(OCc4ccccc4)cc3)c2cc1OC | 103

target: SRSF protein kinase 1 (Homo sapiens) (UniProt Q96SB4); settings: at 1 µM
Sequence (Q96SB4 whole entry): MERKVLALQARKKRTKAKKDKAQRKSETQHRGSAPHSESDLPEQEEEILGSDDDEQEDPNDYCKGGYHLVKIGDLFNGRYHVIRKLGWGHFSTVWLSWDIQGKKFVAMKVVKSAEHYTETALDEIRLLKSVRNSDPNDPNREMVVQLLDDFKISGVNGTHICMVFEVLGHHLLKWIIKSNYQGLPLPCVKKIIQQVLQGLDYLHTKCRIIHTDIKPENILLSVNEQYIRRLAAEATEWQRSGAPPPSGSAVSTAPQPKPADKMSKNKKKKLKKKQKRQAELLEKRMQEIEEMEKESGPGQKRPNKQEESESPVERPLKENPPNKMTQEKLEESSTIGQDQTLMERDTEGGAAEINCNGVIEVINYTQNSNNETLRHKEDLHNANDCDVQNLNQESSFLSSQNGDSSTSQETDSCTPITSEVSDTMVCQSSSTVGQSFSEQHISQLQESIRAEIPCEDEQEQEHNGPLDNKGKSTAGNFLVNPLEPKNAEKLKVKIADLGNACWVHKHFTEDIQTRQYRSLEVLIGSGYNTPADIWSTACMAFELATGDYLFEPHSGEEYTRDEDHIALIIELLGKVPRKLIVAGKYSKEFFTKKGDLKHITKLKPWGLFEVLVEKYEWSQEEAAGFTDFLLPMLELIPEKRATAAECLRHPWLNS

Row | Compound | residual activity [%]
35 | O=C1NC(=O)c2c1c1c3ccccc3n3c1c1c2c2ccccc2n1C1CCC3O1 | 92
36 | O=[N+]([O-])/C=C/c1ccc2c(c1)OCO2 | 111
37 | O=c1[nH]c2ccccc2n1C1CCN(Cc2ccc(-c3nc4cc5[nH]cnc5cc4nc3-c3ccccc3)cc2)CC1 | 80
38 | O=C1Nc2ccc3ncsc3c2/C1=C/c1c[nH]cn1 | 102
39 | COC(=O)[C@@]1(O)C[C@H]2O[C@]1(C)n1c3ccccc3c3c4c(c5c6ccccc6n2c5c31)C(=O)NC4 | 67
40 | C[S+]([O-])c1ccc(-c2nc(-c3ccc(F)cc3)c(-c3ccncc3)[nH]2)cc1 (configuration not stated) | 112
41 | CC(C)(C)c1cc(C=C(C#N)C#N)cc(Br)c1O | 114
42 | COc1cc2ncnc(Nc3ccc(OCc4ccccc4)cc3)c2cc1OC | 102

target: SRSF protein kinase 1 (Homo sapiens) (UniProt Q96SB4); settings: at 10 µM

Row | Compound | residual activity [%]
43 | COc1ccc2c(c[n+](C)c3c4cc5c(cc4ccc23)OCO5)c1OC | 98
44 | COc1ccc2c(c1)/C(=C/c1cnc[nH]1)C(=O)N2 | 98
45 | O=C1NC(=O)c2c1c1c3ccccc3n3c1c1c2c2ccccc2n1C1CCC3O1 | 83
46 | O=[N+]([O-])/C=C/c1ccc2c(c1)OCO2 | 99
47 | O=c1[nH]c2ccccc2n1C1CCN(Cc2ccc(-c3nc4cc5[nH]cnc5cc4nc3-c3ccccc3)cc2)CC1 | 97
48 | O=C1Nc2ccc3ncsc3c2/C1=C/c1c[nH]cn1 | 101
49 | COC(=O)[C@@]1(O)C[C@H]2O[C@]1(C)n1c3ccccc3c3c4c(c5c6ccccc6n2c5c31)C(=O)NC4 | 14
50 | C[S+]([O-])c1ccc(-c2nc(-c3ccc(F)cc3)c(-c3ccncc3)[nH]2)cc1 (configuration not stated) | 109
51 | CCn1cnc2c(Nc3cccc(Cl)c3)nc(N[C@@H]3CCCC[C@@H]3N)nc21 | 39
52 | COc1cc2ncnc(Nc3ccc(OCc4ccccc4)cc3)c2cc1OC | 116
